Assay outcomes as filed in PubChem.
Shiga inhibitor: blocks Shiga toxin action in Vero cells | Vero cells, Shiga toxin protein synthesis inhibition reporter | inhibition, % at 38.7 µM | 9.2% of 290,000 active; in the data active = inhibition mostly above about 28%, no sharp cut-off; inactive = mostly below about 43%
Marburg entry inh: inhibitors of Marburg virus binding or cell entry. Potency, µM (titrated, usually from 37.8 µM), most hits filed as inhibitors. 1.8% of 300,000 active. AID 540276. Marburg virus pseudotyped entry inhibition, cell reporter; calls by dose curve; tested in HEK293 cells
CHX counter: affects cycloheximide protein synthesis inhibition readout, counter-screen. AID 2314. cell reporter, cycloheximide protein synthesis inhibition counterscreen. max response, %. 12% of 300,000 active; in the data active = max response mostly above about 13%, no sharp cut-off; inactive = mostly below about 14%; note: read at 38.3 µM for the half of the compounds with a filed dose
LASV entry inh: blocks Lassa virus binding to or entry into cells. Lassa virus pseudotype entry inhibition, cell reporter. Potency, µM (highest dose often 37.9 µM), actives largely listed as inhibitors. 1.2% of 300,000 active; calls by dose curve; tested in HEK293 cells; note: nearly all actives have a fitted effect of over 50% in size
Each line names hits and unclear results; the compound was inactive in the other large screens. In the library only some 12% were active in any assay of this set; here they are far more common.

CC1CCc2nc(NC(=O)CSc3nc4ccccc4o3)sc2C1 (stereo not given)	Shiga inhibitor 85, CHX counter 52, LASV entry inh inconclusive
CCc1ccc2oc(C(=O)Nc3cccnc3)c(C)c2c1	Shiga inhibitor 66, CHX counter 58 (no result: Marburg entry inh, LASV entry inh)
CCSc1nnc(NC(=O)CCc2ccccc2)s1	none
COc1ccc(-n2cnnc2SCC(=O)NC2CCCCC2)cc1	none (no result: Shiga inhibitor, CHX counter)
CCOc1ccc2oc(C(=O)OCC(=O)NCC3CCCO3)c(C)c2c1 (stereo not given)	LASV entry inh 11.2µM (no result: Shiga inhibitor, CHX counter)
CN(C)C(=S)SSC(=S)N(C)C	CHX counter 23.1 (no result: Marburg entry inh, LASV entry inh)
CC(C)=CCCC(C)=CCN1C(=O)[C@]2(O[C@H](COc3ccccc3)CC3=CCCC32)c2c(Br)cccc21 (stereo not given in full)	none (no result: Shiga inhibitor, CHX counter, LASV entry inh)
CCN(CC)c1ccc(NC(=O)c2ccc3c(c2)OCO3)c(C)c1	CHX counter 16.9
Cc1cccc(N2CCN(C(=O)C3COc4ccccc4O3)CC2)c1C (stereo not given)	Shiga inhibitor 51.7, CHX counter 23.6 (no result: Marburg entry inh, LASV entry inh)
CCCNC(=O)c1ccc(-c2nc3ccccc3s2)s1	Marburg entry inh 3.55µM, CHX counter 48.2, LASV entry inh inconclusive
CSc1nsc(SCC(=O)Nc2ccc(OC(C)=O)cc2)n1	Marburg entry inh inconclusive, CHX counter 27, LASV entry inh inconclusive
Cc1cccnc1NC(=O)CCNC(=O)c1ccc(Cl)cc1	Marburg entry inh inconclusive
Cc1[nH]c2ccccc2c1/C=N/Nc1nc2ccccc2[nH]1	Shiga inhibitor 112, Marburg entry inh inconclusive, CHX counter 43, LASV entry inh inconclusive
Cc1ccc(/C=C/S(=O)(=O)NCC(=O)OCC(=O)Nc2c(F)cccc2F)cc1	none (no result: Shiga inhibitor, CHX counter)
COc1cccc(NC(=O)CN(C)C(=O)c2cccc(S(=O)(=O)Nc3ccccc3OC)c2)c1	none (no result: Shiga inhibitor, CHX counter)
C=CCn1c(SCC(=O)NCCO)nc2sc(C)c(C)c2c1=O	none
COc1cccc(C(=O)Nc2ccc(NC(=O)C3CCCCC3)nc2)c1	Marburg entry inh inconclusive
O=C(NCCc1nc2ccccc2[nH]1)c1ccc(F)cc1	Marburg entry inh inconclusive
CCOc1ccccc1N1CCN(Cc2cn[nH]c2-c2ccc(F)cc2)CC1	Marburg entry inh inconclusive
CCCNC(=O)CCSc1nc(-c2ccc3c(c2)OCO3)cc(C(F)(F)F)n1	none (no result: Shiga inhibitor, CHX counter)
Cc1ccc(O)c(CNc2ccccn2)c1	Shiga inhibitor 101.0
COc1ccc(CCNc2cc(C)nc3c(-c4ccccc4)cnn23)cc1OC	Shiga inhibitor active, Marburg entry inh 9.2µM, CHX counter 48, LASV entry inh 8.9µM
Cc1ccc(C(=O)/C=C/c2cc(C#N)n(C)c2C)cc1	Shiga inhibitor 80.0, CHX counter 35.4
CC(C(=O)NC(=O)NC1CCCCC1)N1CCN(C(c2ccccc2)c2ccccc2)CC1 (stereo not given)	none
Cc1cnc(C(=O)O)c[n+]1[O-]	none (no result: Marburg entry inh, LASV entry inh)
O=C(N/N=C/c1ccc(N2CCOCC2)cc1)c1ccccn1	Shiga inhibitor 51, CHX counter 27 (no result: Marburg entry inh, LASV entry inh)
COc1ccccc1CCN1CCCC(CN(C)C(=O)c2ccoc2)C1 (stereo not given)	none (no result: Marburg entry inh, LASV entry inh)
CCn1cc(C2Nc3ccccc3C(=O)N2O)c(C)n1 (stereo not given)	Shiga inhibitor 44, CHX counter 12
Cc1ccccc1-c1nnc(SCc2ccccc2F)o1	Shiga inhibitor 86.9, Marburg entry inh inconclusive, CHX counter 58.1
COc1cccc(NC(=O)c2ccccc2Oc2ccccc2)c1	none (no result: Marburg entry inh, LASV entry inh)
O=C(CCl)NCCCCCCCCCNC(=O)CCl	Marburg entry inh 8.9µM, LASV entry inh inconclusive
O=C1Nc2ccccc2/C1=N/N=C/c1cccc(O)c1	Shiga inhibitor 48.4, CHX counter 48.8, LASV entry inh inconclusive
COc1ccccc1N(C)S(=O)(=O)c1ccc(Cl)c(C(=O)NNC(=O)c2ccccc2O)c1	none (no result: Marburg entry inh, LASV entry inh)
CCOc1ccccc1CNC(=O)CCc1cn(C)c2ccccc12	Marburg entry inh 6.31µM
CC(C)C(=O)NN(C(=O)C(C)C)c1nc2ccccc2s1	LASV entry inh inconclusive
Cc1ccc(NC(=O)C(C)Sc2nc(-c3ccccc3)c(C#N)c(=O)[nH]2)c(C)c1 (stereo not given)	none (no result: Shiga inhibitor, CHX counter)
OCCNCc1cc(Br)ccc1OCc1ccc(Cl)cc1	Marburg entry inh inconclusive
FCCCOc1ccc(-c2ccnc(-c3ccccc3)n2)cc1	Shiga inhibitor 81.0, CHX counter 27.7
Fc1cccc2sc(Nc3nc4cc5c(cc4s3)OCCO5)nc12	Shiga inhibitor 95.8, Marburg entry inh inconclusive, CHX counter 51.1, LASV entry inh inconclusive
Fc1ccccc1CSc1nnc(-c2cccnc2)o1	Shiga inhibitor 109.6, CHX counter 47.9 (no result: Marburg entry inh, LASV entry inh)
CC(OC(=O)c1ccccc1NS(=O)(=O)c1cccc(C(F)(F)F)c1)C(=O)N(C)Cc1ccccc1 (stereo not given)	Marburg entry inh 7.08µM, LASV entry inh inconclusive
CCc1ccccc1NC(=S)N(CCCN(C)C)Cc1cc2cc3c(cc2[nH]c1=O)OCO3	Marburg entry inh inconclusive
